Results filed as inconclusive are left out. Active and inactive are the calls of the source. The calls were made as follows, unless noted: active = hit-call score of the fitted dose curve at least 0.9, where 1 is the maximum; inactive = score below 0.9.

The nature of test [1]: CCTE_Shafer_MEA_dev_AB: CCTE's Alamar Blue Assay for Cytotoxicity in the Neural Network Formation Assay, Shafer Lab (AID 2284083; active = hit-call score of the fitted dose curve at least 0.9, where 1 is the maximum;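 also: twelve days of exposure from plating with re-dosing on DIV 5 and 9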). In outline: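 Primary rat cortical neurons on PEI-coated 48-well MEA plates, 1.5 x 10^5 cells/well in laminin drop; compound exposure from day 0 of plating for twelve days, renewed at medium changes on DIV 5 and 9. Viability read as resazurin reduction by fluorescence, relative to DMSO.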
(In general: Alamar Blue is a resazurin reagent that responds to reducing activity.)

The nature of test [2]: UKN2_HCS_IMR90_neural_migration: University of Konstanz (UKN) Leist Lab Neural Crest Cell Migration Assay in human induced IMR90 Pluripotent Stem Cells (UKN2) (AID 2284204). As to conditions: actives raise or lower the signal. In outline: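 High-content imaging of calcein-AM and Hoechst stained cells quantifies migration into a stopper-defined gap after 24 h compound exposure. Neural crest cells from IMR90 iPSC migrated 24 h in EGF/FGF N2-S medium before dosing; DMSO baseline.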

A short description of test [3]: IUF_NPC1b_proliferation_BrdU_72hr: Leibniz Research Institute for Environmental Medicine (IUF) 72-hour Neural Progenitor Cell Bromodeoxyuridine (BrdU) Proliferation Assay (NPC1b) (AID 2284207). A digest of the protocol:
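Human fetal cortex-derived (GW 16-19) neural progenitor spheres, 0.25-0.35 mm, one per well in EGF/FGF proliferation medium, exposed to compound for 72 h at 37C, pH 7.2-7.6. BrdU incorporation over the final 16 h read by luminescence ELISA, relative to DMSO.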

The nature of test [4]: IUF_NPC1a_proliferation_area_72hr: Leibniz Research Institute for Environmental Medicine (IUF) 72-hour Neural Progenitor Cell Proliferation Area Assay (NPC1a) (AID 2284208). In outline:
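Proliferation read as increase in sphere area by phase-contrast imaging over 72 h continuous compound exposure (no renewal) of hNPC spheres grown with EGF/FGF at 37C, 5% CO2. Growth-factor withdrawal served as positive control; DMSO as baseline.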

Test [5] is described as follows: IUF_NPC1_viability_72hr: Viability Assessment at 72 hours in the Leibniz Research Institute for Environmental Medicine (IUF) Neural Progenitor Cell Proliferation Assay (NPC1) (AID 2284209). In outline: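 Three-day continuous exposure of human neural progenitor spheres under EGF/FGF-driven proliferation; cell viability scored by alamar blue signal versus DMSO.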
A short description of test [6]: CCTE_Mundy_HCI_Cortical_NOG_NeuriteLength: CCTE's Neurite Outgrowth Assay in rat cortical cells for Neurite Length, Mundy Lab (AID 2284213).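 Also: neurites imaged about 48 to 50 h after chemical exposure began.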 A digest of the protocol: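 First, rat primary cortical cells were plated and, 2 h later, given test chemical as a 1/10 dilution. Finally, βIII-tubulin immunostaining enabled automated imaging of neurite length.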
Test [7] can be described thus: CCTE_Mundy_HCI_Cortical_Synap_Neur_Matur_NeuriteLength: CCTE's Synaptogenesis and Neurite Maturation Assay in rat cortical cells for Neurite Length, Mundy Lab (AID 2284214). In outline: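 DMSO-normalised neurite length, from high-content imaging of anti-MAP2-stained rat cortical cells fixed at DIV 12. Glia were suppressed with AraC (DIV 5) before chemical exposure from DIV 7.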

Test [8] is described as follows: CCTE_Mundy_HCI_Cortical_Synap_Neur_Matur_NeuriteSpotCountPerNeuron: CCTE's Synaptogenesis and Neurite Maturation Assay in rat cortical cells for Neurite Spot Count per Neuron Count, Mundy Lab (AID 2284215). In outline:
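High-content imaging counts synaptophysin puncta along MAP2-labelled neurites per neuron after chemical exposure of rat cortical cells from DIV 7 to termination at DIV 12 (AraC added DIV 5). Loss of signal relative to DMSO.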

A short description of test [9]: CCTE_Mundy_HCI_Cortical_Synap_Neur_Matur_SynapseCount: CCTE's Synaptogenesis and Neurite Maturation Assay in rat cortical cells for Synapse Count, Mundy Lab (AID 2284218). A digest of the protocol: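 Endpoint: synapses/neuron by HCI (synaptophysin puncta on MAP2-labelled neurites, Hoechst nuclei). Rat primary cortical cells, AraC DIV 5, dosed DIV 7, fixed DIV 12; DMSO negative control.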

Test [10] can be described thus: UKN2_HCS_IMR90_cell_viability: Viability Assessment in the University of Konstanz (UKN) Leist Lab Neural Crest Cell Migration Assay in human induced IMR90 Pluripotent Stem Cells (UKN2) (AID 2284233).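 Also: cells exposed to compound for 24 h after a 24 h migration phase.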 In outline: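 After calcein-AM/Hoechst staining, viability is quantified by high-content fluorescence imaging, relative to DMSO, in iPSC (IMR90)-derived neural crest cells. Exposure lasts 24 h, starting after a 24 h migration period on PLO/laminin/fibronectin coating.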

Test [11] can be described thus: IUF_NPC2c_oligodendrocyte_migration_120hr: Leibniz Research Institute for Environmental Medicine (IUF) 120-hour Neural Progenitor Cell Migration Assay for Oligodendrocyte Migration (NPC2c) (AID 2284297).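 Also: O4-positive oligodendrocyte migration distance divided by radial glia migration distance.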 A digest of the protocol:
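Exposure runs 5 days from differentiation onset at 37C, seven concentrations plus solvent control, DMSO at most 0.1%, applied to primary hNPC spheres on laminin. After fixation, O4 immunostaining gives oligodendrocyte distance from the sphere core, relative to radial glia migration.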

The nature of test [12]: IUF_NPC2a_radial_glia_migration_120hr: Leibniz Research Institute for Environmental Medicine (IUF) 120-hour Neural Progenitor Cell Migration Assay for Radial Glia Migration (NPC2a) (AID 2284298). In outline:
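Migration distance in um, sphere core edge to migration-area edge, derived by nuclei-density algorithm from Hoechst images after 120 h compound exposure. Primary hNPC spheres differentiated on poly-D-lysine/laminin in N2 medium, 37C; medium half-replaced day 3.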

A short description of test [13]: IUF_NPC2a_radial_glia_migration_72hr: Leibniz Research Institute for Environmental Medicine (IUF) 72-hour Neural Progenitor Cell Migration Assay for Radial Glia Migration (NPC2a) (AID 2284299). In outline:
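Spheres of human primary neural progenitors migrate on poly-D-lysine/laminin under compound exposure at 37C, 5% CO2. The 72 h radial glia migration distance comes from brightfield images, measured manually.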

A short description of test [14]: IUF_NPC2b_neuronal_migration_120hr: Leibniz Research Institute for Environmental Medicine (IUF) 120-hour Neural Progenitor Cell Migration Assay for Neuron Migration (NPC2b) (AID 2284300). In outline: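 TUBB3-positive neurons are imaged after 120 h of differentiation, and their mean distance from the sphere edge is normalised to radial glia migration. Single 0.3 mm fetal hNPC spheres on poly-D-lysine/laminin received 7 compound concentrations, ≤0.1% DMSO, refreshed at day 3.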

The nature of test [15]: IUF_NPC3_neuronal_differentiation_120hr: Leibniz Research Institute for Environmental Medicine (IUF) 120-hour Neuronal Differentiation Assay (NPC3) (AID 2284301). A digest of the protocol: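 Value is percent TUBB3-positive neurons among Hoechst-stained nuclei in the migration area, scored by trained CNN after 120 h differentiation. Primary hNPC spheres on poly-D-lysine/laminin, N2 medium, continuous dosing from day 0, half-refeed day 3; DMSO reference.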

Test [16] in a line: IUF_NPC4_neurite_length_120hr: Leibniz Research Institute for Environmental Medicine (IUF) 120-hour Neuronal Morphology Assay for Neurite Length (NPC4) (AID 2284302). In outline:
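Neurite length, the mean in um across TUBB3-stained neurons, is derived by skeletonization of high-content images after 120 h differentiation. Compound exposure, 7 concentrations plus solvent control, ran from plating of hNPC spheres on poly-D-lysine/laminin, with medium half-replaced on day 3.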

The nature of test [17]: IUF_NPC2-5_cytotoxicity_72hr: Cytotoxicity Assessment at 72 hours in the Leibniz Research Institute for Environmental Medicine (IUF) Neural Progenitor Cell Migration and Differentiation Assay for Cytotoxicity (NPC2-5) (AID 2284306; active = hit-call score of the fitted dose curve at least 0.9, where 1 is the maximum;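 also: LDH release into supernatant measured by resorufin fluorescence marking membrane damage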). In outline: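 Membrane-integrity cytotoxicity at 72 h, read as LDH-driven resorufin fluorescence in supernatant. hNPC spheres from fetal cortex differentiate on coated plates in N2 medium, 37C, 5% CO2; seven serial compound concentrations plus solvent control (DMSO ≤0.1%).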

The nature of test [18]: IUF_NPC2-5_cell_number_120hr: Cell Number Assessment at 120 hours in the Leibniz Research Institute for Environmental Medicine (IUF) Neural Progenitor Cell Migration and Differentiation Assay (NPC2-5) (AID 2284308).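 Also: count of Hoechst-stained nuclei in migration zone around plated human neural progenitor spheres.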 In outline:
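Counting of all Hoechst-stained nuclei in the migration area at 120 h, versus DMSO control. Primary hNPC spheres differentiated on poly-D-lysine/laminin in N2 medium at 37C, dosed from day 0 (7 concentrations, DMSO ≤0.1%), half-refed day 3.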

Test [19] is described as follows: IUF_NPC2-5_viability_120hr: Viability Assessment at 120 hours in the Leibniz Research Institute for Environmental Medicine (IUF) Neural Progenitor Cell Migration and Differentiation Assay (NPC2-5) (AID 2284312). In outline: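 Alamar blue resorufin fluorescence read after 5 days of differentiation, with compound present from day 0 and replenished at day 3. Primary hNPC spheres on laminin-coated plates, 37C; seven concentrations plus solvent control, fitted against DMSO.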

Test [20] in a line: CCTE_Harrill_HTTr_Apoptosis_MCF7: CCTE's 6-hour Apoptosis Assessment for the High-Throughput Transcriptomics (HTTr) Platform, in MCF-7 cells cultured in DMEM + 10% fetal bovine serum, Harrill Lab (AID 2284011). A digest of the protocol:
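High-content imaging of CellEvent Caspase 3/7 Green signal follows a six-hour exposure, with eight concentrations per chemical. MCF-7 cells grown in DMEM plus 10% fetal bovine serum; activity fitted in both directions against DMSO.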

Broadly, the AC50 is the concentration giving half of the maximal activity seen. Regarding `CCOP(=O)(OCC)SCSC(C)(C)C`, the AC50 in test [1] was 90.6 µM (active); in test [6] it was 49.5 µM (active); in test [12] it was 0.875 µM (active). The compound was classed as inactive in test [2], in test [3], in test [4], in test [5], in [7] and in test [8]. The compound was classed as inactive in [9], in [10], in test [11], in test [13], in [14] and in [15]. Moreover, the outcome in [16], in [17], in [18] and in test [19] was inactive.
As to `CC1(C)C(C=C(Cl)Cl)C1C(=O)O[C@H](C#N)c1cccc(Oc2ccccc2)c1` (some centres undefined), the AC50 in test [1] is 5.41 µM (active); in test [3] it was 12.8 µM (active); in [6] it was 82 µM (active); in test [7], 11 µM (active); in test [8], 10.8 µM (active); in test [9], 10.9 µM (active). Besides, in test [15], the concentration at half-maximal activity (AC50) is 0.851 µM (active). The call in test [2], in [4], in test [5], in test [10], in test [11] and in test [12] was inactive. Also, the result in test [13], in [14], in test [16], in test [17], in test [18] and in [19] was inactive.
Consider `CC(C)(C)OOC(C)(C)C#CC(C)(C)OOC(C)(C)C`, for which the outcome in test [20] was inactive.
Regarding `[O-][Cl+3]([O-])([O-])O`, the outcome in [20], in test [2], in test [4], in test [5], in test [10] and in test [11] was inactive. For the same compound, the result in test [12], in test [13], in test [14], in test [15], in test [16] and in [17] was inactive. Also, the compound was classed as inactive in [18] and in [19]. The AC50 in test [3] was 0.171 µM (active).

The record behind these values is PubChem BioAssay (EPA / NIEHS).
